Data from PubChem BioAssay (NCI).
Compounds without any hit were thinned out: in the full panel of roughly 83,000, 20% have a hit.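 Activity criterion: percent growth below 10, measured after cells in 96-well plates were exposed to a single compound concentration for 48 hours.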 Activity calls are given as the source filed them.

Key:
Assay in all cases: NCI-60 one-dose screen, 48 h (100 = growth as untreated, 0 = no growth, -100 = all killed)
Settings in all cases: 10 µM unless noted
SK-MEL-2 melanoma = test system: SK-MEL-2 melanoma
EKVX NSCLC = test system: EKVX NSCLC
SN12C renal = test system: SN12C renal
UO-31 renal = test system: UO-31 renal
TK-10 renal = test system: TK-10 renal
ACHN renal = test system: ACHN renal
CAKI-1 renal = test system: CAKI-1 renal
A498 renal = test system: A498 renal
CCRF-CEM leukemia = test system: CCRF-CEM leukemia
MOLT-4 leukemia = test system: MOLT-4 leukemia

Measured: growth

CCCCCCCCCCCCCCCCCCOc1ccccc1CC(=O)OCC[N+]1(C)CCCC1
inactive: SK-MEL-2 melanoma 65.6% | EKVX NSCLC 53.8% | SN12C renal 12.7% | UO-31 renal 62.8% | TK-10 renal 45.2% | ACHN renal 78.9% | CAKI-1 renal 30.9% | A498 renal 60.7% | CCRF-CEM leukemia 19.8% | MOLT-4 leukemia 18.1%

Cc1nc2c(=O)[nH]c(SCC(=O)Nc3cccc(F)c3)nc2[nH]c1=O
inactive: SK-MEL-2 melanoma 103% | EKVX NSCLC 104% | SN12C renal 100% | UO-31 renal 84% | TK-10 renal 105% | ACHN renal 105% | CAKI-1 renal 89.3% | A498 renal 111% | CCRF-CEM leukemia 90.8% | MOLT-4 leukemia 100%

C=C1C(=O)O[C@H]2[C@H]1CC/C(COC(=O)CSCCSCC(=O)OC/C1=C/CC[C@@]3(C)O[C@H]3[C@H]3OC(=O)C(=C)[C@@H]3CC1)=C\CC[C@@]1(C)O[C@@H]21
inactive: SK-MEL-2 melanoma 70% | EKVX NSCLC 11% | TK-10 renal 16.6% | A498 renal 88.7%
active: SN12C renal -10.4% | UO-31 renal 7.85% | ACHN renal 2.6% | CAKI-1 renal 9.17% | CCRF-CEM leukemia -41.5% | MOLT-4 leukemia -22.5%

COc1cc(C(=O)n2nc(N3CCN(C)CC3)c3cc(N)ccc32)cc(OC)c1OC
active: A498 renal -3.79%
inactive: SK-MEL-2 melanoma 70.9% | EKVX NSCLC 34.1% | SN12C renal 39.6% | UO-31 renal 26.4% | TK-10 renal 59.1% | ACHN renal 36.8% | CAKI-1 renal 57.3% | CCRF-CEM leukemia 20.2% | MOLT-4 leukemia 17.3%

CC[C@]12C=CCN3CC[C@@]4(c5cc(NC(=O)CCC(=O)OCc6cn(Cc7ccc(F)cc7)nn6)c(OC)cc5N(C)[C@H]4[C@@](O)(C(=O)OC)[C@@H]1OC(C)=O)[C@@H]32
inactive: SK-MEL-2 melanoma 109% | EKVX NSCLC 101% | SN12C renal 96.4% | UO-31 renal 85.8% | TK-10 renal 94% | ACHN renal 101% | CAKI-1 renal 89.7% | A498 renal 109% | CCRF-CEM leukemia 102% | MOLT-4 leukemia 104%

Cn1ccc2c3c(ccc21)CC3=O
inactive: SK-MEL-2 melanoma 126% | EKVX NSCLC 103% | SN12C renal 106% | UO-31 renal 107% | TK-10 renal 124% | ACHN renal 111% | CAKI-1 renal 92.3% | A498 renal 92.6% | CCRF-CEM leukemia 111% | MOLT-4 leukemia 88.9%

O=C1C(Cl)=C(Nc2ccc(O)cc2)C(=O)N1Cc1ccc(Cl)cc1
active: CCRF-CEM leukemia 4.97%
inactive: SK-MEL-2 melanoma 66.2% | EKVX NSCLC 79% | SN12C renal 64.9% | UO-31 renal 52.2% | TK-10 renal 63.2% | ACHN renal 71.4% | CAKI-1 renal 74% | A498 renal 75.4% | MOLT-4 leukemia 16.9%

N#Cc1c(N)nnn1Cc1cc(=O)oc2c1ccc1ccccc12
inactive: SK-MEL-2 melanoma 94.6% | EKVX NSCLC 76.1% | SN12C renal 94.2% | UO-31 renal 72.8% | TK-10 renal 115% | ACHN renal 97.6% | CAKI-1 renal 98% | A498 renal 89.7% | CCRF-CEM leukemia 90.9% | MOLT-4 leukemia 89%

COC(=O)/C(CCC=C(C)C)=C1\[C@@H](OC(C)=O)C[C@@]2(C)[C@H]1C[C@@H](O)[C@H]1[C@@]3(C)CC[C@H](NCCN)[C@@H](C)[C@@H]3CC[C@@]12C
inactive: SK-MEL-2 melanoma 92.6% | EKVX NSCLC 82.2% | SN12C renal 81.2% | UO-31 renal 69.4% | TK-10 renal 101% | ACHN renal 99.6% | CAKI-1 renal 88.3% | A498 renal 94.4% | CCRF-CEM leukemia 79.4%
active: MOLT-4 leukemia -13.2%

CCCCOC(=O)OCc1cc(=O)c(O)co1
inactive: SK-MEL-2 melanoma 109% | EKVX NSCLC 99.7% | SN12C renal 99.2% | UO-31 renal 92.1% | TK-10 renal 94.5% | ACHN renal 97.7% | CAKI-1 renal 93.3% | A498 renal 110% | CCRF-CEM leukemia 109% | MOLT-4 leukemia 102%

CC(C)(C)n1cc(-c2ccnc(NCCCNS(=O)(=O)c3ccc(F)cc3)c2)c(-c2cccc(F)c2)n1
inactive: SK-MEL-2 melanoma 88.4% | EKVX NSCLC 57.3% | SN12C renal 66.5% | UO-31 renal 50.3% | TK-10 renal 97.7% | ACHN renal 61.4% | CAKI-1 renal 53.6% | A498 renal 70.2% | CCRF-CEM leukemia 49.1% | MOLT-4 leukemia 41.7%

COc1ccc(C/C(C)=C(/c2ccc(OCCN3CCCCC3)cc2)c2ccc(OC(=O)NCc3ccccc3)cc2)cc1
active: SK-MEL-2 melanoma -86.2% | EKVX NSCLC -78.4% | SN12C renal -88% | UO-31 renal -92.2% | TK-10 renal -90.7% | ACHN renal -100% | CAKI-1 renal -95% | A498 renal -97.1% | CCRF-CEM leukemia -44.1% | MOLT-4 leukemia -53.2%

Fc1cc2c(cc1Cl)N(c1ncnc3ccc(-c4cnc5[nH]ncc5c4)cc13)CC2
active: A498 renal -6.52%
inactive: SK-MEL-2 melanoma 91.4% | EKVX NSCLC 41.9% | SN12C renal 47.6% | UO-31 renal 21.8% | TK-10 renal 54.6% | ACHN renal 30.9% | CAKI-1 renal 38.7% | CCRF-CEM leukemia 71.1% | MOLT-4 leukemia 60.1%

Cc1nc(N2CCOCC2)sc1S(N)(=O)=O
inactive: SK-MEL-2 melanoma 98.6% | EKVX NSCLC 101% | SN12C renal 94.5% | UO-31 renal 86.5% | TK-10 renal 90.1% | ACHN renal 100% | CAKI-1 renal 96.9% | A498 renal 93.4% | CCRF-CEM leukemia 105% | MOLT-4 leukemia 107%

CC(=O)OC[C@]12CCC(C)(C)C[C@H]1[C@@]1(O)[C@H](O)C[C@@H]3[C@@]4(C)CCCNC(C)(C)[C@@H]4CC[C@@]3(C)[C@]1(C)CC2
inactive: SK-MEL-2 melanoma 112% | EKVX NSCLC 101% | SN12C renal 99.5% | UO-31 renal 85.8% | TK-10 renal 103% | ACHN renal 109% | CAKI-1 renal 106% | A498 renal 86.5% | CCRF-CEM leukemia 102% | MOLT-4 leukemia 104%

Cn1ccnc1C(=O)C(=O)Nc1ccc(CC(=O)Nc2ccccc2)cc1
inactive: SK-MEL-2 melanoma 123% | EKVX NSCLC 102% | SN12C renal 103% | UO-31 renal 85.7% | TK-10 renal 116% | ACHN renal 107% | CAKI-1 renal 93.3% | A498 renal 103% | CCRF-CEM leukemia 105% | MOLT-4 leukemia 107%

O=C1NC(=O)c2c1c1c3ccccc3ccc1c1[nH]c3ccc(Br)cc3c21
active: SN12C renal 9.28% | UO-31 renal 2.24% | ACHN renal 1.55% | A498 renal -10.7% | MOLT-4 leukemia 9.35%
inactive: SK-MEL-2 melanoma 35.4% | EKVX NSCLC 18% | TK-10 renal 36.8% | CAKI-1 renal 15.8% | CCRF-CEM leukemia 10.8%

N#C/C(=C/c1ccc([N+](=O)[O-])cc1)n1nnc2cc(F)c(F)cc21
inactive: SK-MEL-2 melanoma 75.6% | EKVX NSCLC 103% | SN12C renal 61.1% | UO-31 renal 64.7% | TK-10 renal 24.5% | ACHN renal 36.2% | CAKI-1 renal 71.2% | A498 renal 75.3% | CCRF-CEM leukemia 15.1% | MOLT-4 leukemia 38.6%

CN1CCN(c2ccc(NC(=O)c3nc4ccc5[nH]ncc5c4c4c3CCCC4)cc2C(F)(F)F)CC1
active: CCRF-CEM leukemia 5.81%
inactive: SK-MEL-2 melanoma 88.2% | EKVX NSCLC 88.2% | SN12C renal 32.6% | UO-31 renal 64.3% | TK-10 renal 109% | ACHN renal 15.2% | CAKI-1 renal 19.4% | A498 renal 82.4% | MOLT-4 leukemia 36.1%

Cc1ccc(-c2nc(N3CCNCC3)c3oc(-c4ccccc4)nc3n2)cc1
active: SN12C renal -84.3% | UO-31 renal -90.6% | TK-10 renal -98.6% | ACHN renal -99.8% | CCRF-CEM leukemia -76% | MOLT-4 leukemia -68.8%
inactive: SK-MEL-2 melanoma 61.2% | EKVX NSCLC 101% | CAKI-1 renal 40.5% | A498 renal 95.7%

O=C(Nc1cc(Cl)ccc1O)c1ccc(Nc2ccnc(C(F)(F)F)c2)cc1
inactive: SK-MEL-2 melanoma 41.4% | EKVX NSCLC 71.2% | SN12C renal 35.6% | UO-31 renal 12.6% | TK-10 renal 79% | ACHN renal 23.7% | CAKI-1 renal 58.7% | A498 renal 35.8% | MOLT-4 leukemia 19.2%
active: CCRF-CEM leukemia 2.44%

CN(C)CCCC1(c2ccc(F)cc2)OCc2cc(-c3cncc4ccccc34)ccc21 (stereo not given)
inactive: SK-MEL-2 melanoma 58.7% | EKVX NSCLC 76.2% | SN12C renal 43.1% | UO-31 renal 29.9% | TK-10 renal 83.1% | ACHN renal 36.9% | CAKI-1 renal 28.2% | A498 renal 34.1% | CCRF-CEM leukemia 26.9% | MOLT-4 leukemia 14.6%

N#C/C(=C\c1ccc(-c2ccc(Cl)cc2)o1)C(=O)Nc1ncc(Cc2ccc(Cl)cc2)s1
active: SN12C renal -0.639% | ACHN renal 5.97%
inactive: SK-MEL-2 melanoma 95.4% | EKVX NSCLC 33.7% | UO-31 renal 42.1% | TK-10 renal 19.8% | CAKI-1 renal 39.1% | A498 renal 69.9% | CCRF-CEM leukemia 41.4% | MOLT-4 leukemia 78.3%

CNC(=O)c1cc(Oc2ccc3nc(NC(C)=O)sc3c2)ccn1
inactive: SK-MEL-2 melanoma 94.9% | EKVX NSCLC 97.8% | SN12C renal 106% | UO-31 renal 95% | TK-10 renal 104% | ACHN renal 104% | CAKI-1 renal 89.2% | A498 renal 106% | CCRF-CEM leukemia 94.7% | MOLT-4 leukemia 90.4%

Cc1ccc(Sc2oc(-c3ccc(C)cc3)nc2[P+](c2ccccc2)(c2ccccc2)c2ccccc2)cc1
active: SK-MEL-2 melanoma -36% | EKVX NSCLC 6.65% | SN12C renal 3.64% | UO-31 renal -22.3% | ACHN renal -6.75% | CAKI-1 renal -23.2% | A498 renal -40.5% | CCRF-CEM leukemia -2.03% | MOLT-4 leukemia -25.9%
inactive: TK-10 renal 22.7%

CCO/C=N/C1=C(C#N)C(c2ccc(OC)cc2)c2sc3c(F)cccc3c2O1 (stereo not given)
inactive: SK-MEL-2 melanoma 33.3% | EKVX NSCLC 49.4% | SN12C renal 39.6% | UO-31 renal 38.1% | TK-10 renal 51.8% | ACHN renal 48.1% | CAKI-1 renal 25.2% | A498 renal 21.7% | CCRF-CEM leukemia 12.2% | MOLT-4 leukemia 24.5%
